Screening data from PubChem.
Only some compounds are listed: those with a hit (about 22% of all), similar ones and a draw of the others.
Measles CPE – protection of cells from measles virus | 140,000 compounds, 1.5% hits | protection (pct of control), % at 4 µM | Measles virus-infected cells, CPE protection, absorbance; in the data active = protection mostly above about 24%, no sharp cut-off; inactive = mostly below about 26%
CYP2C19 inh – blocks human cytochrome P450 2C19 | 96,000 compounds, 21% hits | AID 778 | inhibition, % at 5 µM | CYP2C19 Supersomes, luciferin-H EGE luminescence, 30 min | P33261;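 active = CYP2C19 inhibition above a set limit at 5 µM in the primary screen, cut at about 50% in these data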
Target sequence (P33261 whole entry, looked up): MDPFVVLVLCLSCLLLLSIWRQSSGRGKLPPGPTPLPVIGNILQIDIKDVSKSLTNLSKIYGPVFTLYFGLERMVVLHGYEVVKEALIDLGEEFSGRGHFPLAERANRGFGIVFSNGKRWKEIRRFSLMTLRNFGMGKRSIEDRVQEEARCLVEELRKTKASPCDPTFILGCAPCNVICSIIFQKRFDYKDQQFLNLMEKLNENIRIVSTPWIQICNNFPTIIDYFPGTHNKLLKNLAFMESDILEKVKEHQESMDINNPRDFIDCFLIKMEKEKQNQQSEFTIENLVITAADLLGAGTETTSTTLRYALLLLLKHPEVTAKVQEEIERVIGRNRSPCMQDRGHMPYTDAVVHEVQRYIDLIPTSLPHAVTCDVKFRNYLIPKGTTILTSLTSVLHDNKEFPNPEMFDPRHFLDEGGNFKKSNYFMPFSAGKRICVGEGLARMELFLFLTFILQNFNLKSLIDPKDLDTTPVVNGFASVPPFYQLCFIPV
CYP2C19 activ – activators of human cytochrome P450 2C19; activation factor at 5 µM; AID 1025; recombinant CYP2C19, luciferin-H EGE luminescence; stronger effect = higher value; 0 = fully inhibited enzyme, 1 = untreated enzyme; 96,000 tested, under 10 active; P33261;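 active = activation factor of at least 2 at 5 µM in the primary screen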
CYP2C9 inhib – human CYP2C9 inhibition; AID 777; 96,000 compounds, 20% hits; P11712; inhibition, % at 5 µM; CYP2C9 Supersomes, luciferin-H conversion, luminescence;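 active = blocking of liver enzyme CYP2C9 beyond about 50% at 5 µM, limit read from the data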
CYP2C9 act – increases human cytochrome P450 2C9 activity | P11712 | recombinant CYP2C9, luciferin-H conversion, luminescence; stronger effect = higher value; factor 1 = untreated enzyme, 0 = blocked | activation factor at 5 µM | 96,000 compounds, 1.4% hits | AID 1024;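 active = activation factor of 2 or more for CYP2C9 at a 5 µM dose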
A number is an active result.

Screening CCOC(=O)C1=C(C)N=C2c3ccccc3C(=O)C2C1c1ccccc1 (centres undefined) returned Measles CPE inactive, CYP2C19 inh inactive, CYP2C19 activ inactive, CYP2C9 inhib 56 and CYP2C9 act inactive.
Screening CCCCSc1nnc(-c2ccccc2)c2ccccc12 returned Measles CPE inactive.
`NCCCN1CCOCC1` gave Measles CPE inactive, CYP2C19 inh inactive, CYP2C19 activ inactive, CYP2C9 inhib inactive and CYP2C9 act inactive.
`C=CCn1c(CC(=O)OC)csc1=Nc1ccc(C(C)=O)cc1` gave Measles CPE inactive, CYP2C19 inh 78, CYP2C19 activ inactive, CYP2C9 inhib inactive and CYP2C9 act inactive.
For Cc1cc(C(F)F)n2ncc(C(=O)N3CCCCC3)c2n1 the results were Measles CPE inactive.
Screening CC(=O)c1c(C)[nH]c(C(=O)CSc2nnc(-c3ccccc3)n2Cc2ccc3c(c2)OCO3)c1C returned Measles CPE inactive, CYP2C19 inh 70, CYP2C19 activ inactive, CYP2C9 inhib inactive and CYP2C9 act inactive.
For Cc1[nH]n(-c2ncc(-c3ccccc3)s2)c(=O)c1C(c1ccc(Br)cc1)C(C#N)C#N (centres undefined) the results were Measles CPE inactive.
`Cc1ccc2[nH]c3c(c2c1)CCc1cn[nH]c1-3` gave Measles CPE inactive, CYP2C19 inh 70, CYP2C19 activ inactive, CYP2C9 inhib 88 and CYP2C9 act inactive.
For COc1ccc(CNC(=O)CN(CCC(C)C)S(=O)(=O)c2ccc3c(c2)OCCO3)cc1 the results were Measles CPE inactive.
Screening CC1CN(S(=O)(=O)c2cccc(-c3cn4ccccc4n3)c2)CC(C)O1 (centres undefined) returned Measles CPE inactive, CYP2C19 inh inactive, CYP2C19 activ inactive, CYP2C9 inhib inactive and CYP2C9 act inactive.
O=C(CCCOc1ccccc1)N1CCN(C(=O)c2ccco2)CC1 was read as Measles CPE inactive, CYP2C19 inh inactive, CYP2C19 activ inactive, CYP2C9 inhib inactive and CYP2C9 act inactive.
For Nc1nonc1C(=O)NCCNC(=O)c1cccs1 the results were Measles CPE inactive, CYP2C19 inh inactive, CYP2C19 activ inactive, CYP2C9 inhib inactive and CYP2C9 act inactive.
`COc1ccc(S(=O)(=O)NCC(=O)N(CC(=O)NCC2CCCO2)c2cc(C)ccc2C)cc1` (centres undefined) gave Measles CPE inactive, CYP2C19 inh inactive, CYP2C19 activ inactive, CYP2C9 inhib inactive and CYP2C9 act inactive.
For Cc1cc(S(=O)(=O)Nc2c(C)ccc3nsnc23)ccc1F the results were Measles CPE inactive, CYP2C19 inh 84, CYP2C19 activ inactive, CYP2C9 inhib 51 and CYP2C9 act inactive.
CCNS(=O)(=O)c1ccc2c3c(cccc13)C(=O)N2 was read as Measles CPE inactive, CYP2C19 inh 70, CYP2C19 activ inactive, CYP2C9 inhib inactive and CYP2C9 act inactive.
For O=C1NCCCC1C(=O)Nc1ccccn1 (centres undefined) the results were Measles CPE inactive, CYP2C19 inh inactive, CYP2C19 activ inactive, CYP2C9 inhib inactive and CYP2C9 act inactive.
Screening CC1CCc2c(sc3nc(CN4CCN(S(=O)(=O)c5ccccc5[N+](=O)[O-])CC4)[nH]c(=O)c23)C1 (centres undefined) returned Measles CPE inactive.
NC(=O)SCC(=O)Nc1ccc(Cl)cc1 was read as Measles CPE inactive, CYP2C19 inh inactive, CYP2C19 activ inactive, CYP2C9 inhib 51.4 and CYP2C9 act inactive.
CCN1CCN(c2nc(N)c([N+](=O)[O-])c(Nc3cccc(C)c3)n2)CC1 was read as Measles CPE inactive.
Screening O=C(NCc1ccco1)c1nn2c(C(F)(F)F)cc(-c3cccs3)nc2c1Cl returned Measles CPE inactive, CYP2C19 inh inactive, CYP2C19 activ inactive, CYP2C9 inhib 55 and CYP2C9 act inactive.
`CCOC(=O)C1=C(N)N(c2ccccc2Oc2ccccc2)C(=O)C1` gave Measles CPE inactive, CYP2C19 inh 78, CYP2C19 activ inactive, CYP2C9 inhib 65 and CYP2C9 act inactive.
`O=C(CCC(=O)N(c1cccc(F)c1)C(C(=O)NC1CCCC1)c1ccncc1)Nc1cccnc1` (centres undefined) gave Measles CPE inactive.
